Screen size: about 48,000 compounds; about 13,000 (27%) showed an effect of 50% or more. The list shows a part of the results.
These molecules were tested on Wolbachia pipientis (assay: Anti-Wolbachia Cell-Based Screen). Conditions: 5 µM.
Format: functional
Set-up: scale not given: in the data most compounds retested in dose-response had high values

| Structure (SMILES) | Percent Effect [%] |
| --- | --- |
| Cc1c(CN2CCCC2c2cncc(CN3CCCC3)n2)cnn1C (configuration not stated) | 74.36 |
| COC(=O)C1CN(CC(=O)Nc2cccc(OC)c2)c2ccccc21 (configuration not stated) | 10.48 |
| O=C(c1ccsc1)N1CCC2(CCN2Cc2ccc(F)cc2)C1 (configuration not stated) | -0.5147 |
| CCc1ncc2c(n1)CN(Cc1nc(-c3ccsc3)no1)CC2 | -2.841 |
| CC(=O)Nc1c(C)noc1/C=C\c1ccc(C)c(S(=O)(=O)NC2CC2)c1 | 113.9 |
| Cn1ccc(N2CCCC(NC(=O)c3ccc(Cl)o3)C2=O)n1 (configuration not stated) | -25.47 |
| Cc1nc(C)n(CC2CN(CCc3ccccn3)CCO2)n1 (configuration not stated) | -80.6 |
| Cc1cnn(CCNCC(O)COc2cccc(C(F)(F)F)c2)c1 (configuration not stated) | -5.996 |
| COC(=O)C(CNC(=O)Nc1nncs1)Cc1ccc(O)cc1 (configuration not stated) | -7.051 |
| O=C(c1ccoc1)N1CCn2nc(CN3CCSCC3)cc2C1 | -1.758 |
| CCn1c(CN(C)C)nnc1C1CCN(Cc2ccncc2)CC1 | -6.888 |
| CCN(CC)CCN(C)c1nc(-c2ccc(Cl)cc2)nc2c1CNC2 | -44.78 |
| Cc1cccc(-c2nc(CN3CCc4cnc(C)nc4C3)no2)c1 | 0.7919 |
| O=C(Nc1ccccc1)c1ccc2c(c1)C1(CCCCC1)CN2.O=C(O)C(F)(F)F | 15.72 |
| COCC1CC2(CCN(C(=O)c3occc3C)CC2)CO1 (configuration not stated) | -1.906 |
| CNc1ccnc(N2CC[C@@](O)(C3CCOCC3)[C@H](C)C2)n1 | 0.6002 |
| O=C(CCCn1cncn1)NC1(c2ccccc2)CCC1 | -7.229 |
| Cc1ccoc1C(=O)NCC(Cc1ccc(F)cc1)C(N)=O (configuration not stated) | 7.737 |
| Cc1ccccc1OC1CCN(C(=O)CNC(=O)N(C)C)CC1 | 13.16 |

| Structure (SMILES) | Percent Effect [%] |
| --- | --- |
| Cc1nn(C)c(C)c1CC(=O)N1CCCC(n2ccnc2)C1 (configuration not stated) | -6.925 |
| C=C(C)COc1ccccc1C(=O)N1CCC2(CC1)CN(C)CCN2C | 12.34 |
| Cc1cnn(CCCn2ncc(N3CCC(CN)C3)cc2=O)c1 (configuration not stated) | -3.735 |
| O=C(c1cnn(-c2ccccc2F)c1)N1CCN(CCO)CC1 | -7.046 |
| CCN1CC(CN(C)Cc2nc(-c3ccc(F)cc3)oc2C)CC1=O (configuration not stated) | 117.1 |
| CC(=O)N1CCCC(C(=O)NCCc2nc(Cc3ccccc3)no2)C1 (configuration not stated) | -1.107 |
| CCOCc1nn(CC2CC2)c2c1CN(Cc1ccco1)CC2.O=C(O)C(F)(F)F | -45.76 |
| Cn1cc(CN2CC[C@@H]3[C@@H](CO[C@H]3CNC(=O)c3ccco3)C2)cn1.O=C(O)C(F)(F)F.O=C(O)C(F)(F)F | 86.49 |
| O=C(CNc1ccc(OCC2CCOCC2)cc1)NCc1ccco1 | 93.4 |
| CC(C)c1nc(C2CCCN(C(=O)CCn3ccnc3)C2)no1 (configuration not stated) | -0.5429 |
| CCc1ncc(C(=O)N(C)C2Cc3ccccc3C2)cn1 | 0.7414 |
| Cc1ccc(F)c(C(=O)Nc2cccc(CCN3CCCC3)c2)c1 | -3.643 |
| Cc1ccccc1N1CCN(C(=O)c2cccnc2-n2cncn2)CC1 | 25.7 |
| CCC(CNS(C)(=O)=O)Oc1ccccc1F (configuration not stated) | -7.569 |
| O=C(CCN1CCc2c(ncn2C2CC2)C1)NC1CCCC1 | 116.5 |
| Cc1cncc(C(=O)N2CCOc3nc(C)ccc32)c1 | 1.683 |
| NC1(C(=O)NCCC2CN(Cc3ccco3)CCO2)CCCC1 (configuration not stated) | 117.7 |
| C[C@H]1C[C@@H]2CCN(C(=O)c3ccncn3)C[C@H]2O1 | 15.39 |
| COc1ncccc1CN1Cc2nccn2CC(CN2CCCC2)C1 (configuration not stated) | 87.46 |

| Structure (SMILES) | Percent Effect [%] |
| --- | --- |
| CCN(C)c1ncnc2c1CCN(Cc1ccc(OC)cc1)CC2.O=C(O)C(F)(F)F.O=C(O)C(F)(F)F | -7.101 |
| CC(C)c1nnc(NC(=O)c2cccc(OCC(F)(F)F)n2)[nH]1 | -13.63 |
| Cc1ccc(N2CC[C@H]3O[C@@H](C(=O)N4CCCO4)CC[C@H]32)nn1.O=C(O)C(F)(F)F | 88.3 |
| Cc1nc(C)n(CC2CCCN(CCOc3cccc(F)c3)C2)n1 (configuration not stated) | 75.5 |
| Cc1scc(C(=O)N2CCC3(CC(=O)NC3=O)C2)c1-c1ccccc1 (configuration not stated) | -14.34 |
| O=C(COCC1CC1)N1CCCC(n2cncn2)C1 (configuration not stated) | 10.78 |
| CN(C)CCN1C(=O)CCCC12CCCN(C(=O)c1ccncc1)C2.O=C(O)C(F)(F)F.O=C(O)C(F)(F)F (configuration not stated) | 106.1 |
| CC(C)(C)c1ncc(C(=O)NCCNC(=O)Cc2ccccc2)s1 | 94.92 |
| CCC1CN(Cc2nnc(C(C)C)o2)CCC(=O)N1Cc1ccccc1 (configuration not stated) | -5.543 |
| Cc1ccc2oc(C(=O)N3CCCC(n4nc(C)cc4C)C3)cc2n1 (configuration not stated) | -4.167 |
| FC(F)Oc1ccc(CNCc2cc(Br)c3c(c2)OCO3)cc1 | -6.924 |
| Cc1ccc(C#N)c(N2CCC3(CCCN(C4CCOCC4)C3=O)C2)n1 (configuration not stated) | 93.97 |
| COc1ccc2c(ccn2CC(=O)Nc2n[nH]c(C(C)C)n2)c1 | 99.9 |
| Cc1cc(C)n(CC(C)NC(=O)C(C)(C)c2ccccc2F)n1 (configuration not stated) | 6.546 |
| O=S(=O)(Nc1cnc(N2CCCC2)nc1)c1ccc(OC(F)(F)F)cc1 | 113.1 |
| OC1(CN2CCC(Cc3ccccc3)CC2)CCC1 | -17.41 |
| NC(=O)NC(=O)CCN1C(=O)CC(Cc2ccc(F)cc2)C1=O (configuration not stated) | 2.732 |
| CNc1ncc(CN(C)Cc2cc3n(n2)CCNC3)cn1 | 11.28 |
| Cc1noc(C)c1CN1CC[C@H]2OCC[C@@H](C(=O)N3CCCO3)[C@H]2C1 | -12.4 |
